We go through 17 compounds from PubChem BioAssay AID651784 (National Center for Advancing Translational Sciences (NCATS), 2012).

Structures are written as SMILES. Records with an inconclusive call do not appear. The source made the active and inactive calls. Calls come from the whole dose curve; as a rule, active = well fitted inhibition curve with a large enough effect; inconclusive = small, poorly fitted or top-dose-only effect; inactive = no such curve, though single readings can be large or run the other way.
Potency is the fitted concentration of half-maximal effect.

This test is described as follows: Acumen qHTS Assay for Inhibitors of the mTORC1 Signaling Pathway in MEF (Tsc2-/-, p53-/-) Cells: Hit Validation. Note: nearly all actives have a fitted effect of over 65% in size. The note with it: Acumen imaging; activity change, negative = inhibition: at 37.3 µM (top of the series). From the text:
The mammalian target of rapamycin (mTOR) is an intracellular serine/threonine kinase Aberrant regulation of mTOR signaling plays a causative role in a number of human diseases, including cancer, benign tumors such as lymphangioleiomyomatosis (LAM) and Tuberous Sclerosis Complex (TSC), and metabolic diseases such as diabetes and obesity. This project aims to identify inhibitors of ribosomal protein S6 (rpS6) phosphorylation. The phosphorylation of rpS6 is a key event downstream of mTOR activation. The assay uses a phospho-specific antibody of phospho-rpS6 to detect inhibitors of mTOR activation. Mutations in the Tsc1 and Tsc2 genes are the underlying genetic lesions responsible for TSC, causing constitutive activation of the mTORC1 pathway and leading to profound effects on cell metabolism. Aberrant metabolism in cancer has recently received significant attention as a target to develop therapeutic agents in the treatment of cancer.1 As Tsc2-/- cells have lost the ability to respond to energy and growth factor deprivation, these cells are unable to properly down regulate cellular biosynthetic processes in response to metabolic stress, and are thus extremely sensitive to glucose deprivation-induced death.2 A central goal of this project is to explore the unique cell survival and metabolic properties of cells with Tsc1 or Tsc2 by screening for compounds that selectively target the Tsc2-/- MEFs by screening both Tsc2-/- and WT MEF cell lines. We hope to better understand these aspects of TSC physiology in order to exploit them for therapeutic benefit.
NIH Molecular Libraries Probe Production Centers Network [MLPCN]
NIH Chemical Genomics Center [NCGC]
Assay Submitter (PI): Blenis, John; Harvard University
For quantitative high throughput analysis of mTORC1 signaling, we developed a cell-based assay for immuno-fluorescence based detection of rpS6 phosphorylation on the Acumen Explorer that will be used a platform for the primary small molecule screen. Mouse embryonic fibroblasts (MEFs) are cultured in 1536-well plates using DMEM + 10% FBS. Twenty-four hrs after plating, test compounds (solubilized in DMSO) are delivered and incubated with the cells for 24 hrs at 37 degree Celsius. Following the incubation, media with compound is aspirated and the cells are fixed in 4% paraformaldehyde (PFA) containing PBS + 0.2% TX-100. Next, PFA is aspirated, cells are washed two times with PBS plus 0.2% TX-100 and the cells are blocked for 1 hr at room temperature (blocking buffer: LiCOR Blocking Buffer plus 0.2% TX-100). This is followed by aspiration and staining with Alexa-488 conjugated-phospho-rpS6 Ser235/236 antibody for 2 hours at room temperature (Cell Signaling Technology # 4803, 1:50 dilution in blocking buffer). Cells are washed two times with PBS plus 0.2% TX-100, and stained with 10 uM propidium iodide (PI) for 20-25 minutes for cell number measurement (1:500 dilution of Hoescht staining is also added for IN Cell imaging). The plates are scanned on the Acumen Explorer laser scanning instrument (TTP Labtech) using the 488nm laser for simultaneous excitation of the Alexa-488 and PI. […] Fluorescence emission from the PI stain is selected using a 575-640 nm band pass filter. The normalized phospho-S6 staining is calculated as the ratio of the integrated Alexa 488 intensity divided by the integrated PI intensity for the single concentration rapamycin control (7.5 nM) and DMSO columns. […] Inhibition of the pathway is defined based on the normalized phospho-S6 intensity in rapamycin treated cells. Active cells are defined as those with a normalized phospho-S6 staining above this threshold, and each treatment is reported as the % positive cells in the well, where thresholds are defined by selecting wells with the highest and lowest signal and differentiating between the % non-active and % active populations. In addition to the pathway specific phospho-S6 endpoint, the number of PI stained cells from the Acumen is recorded as a measure of cell viability. […]
(In general: In qHTS, concentration-response curves come from the screen itself.)
Turning to `Cc1cccc(N(CC(=O)NCCSc2ccc(Cl)cc2)S(=O)(=O)c2ccccc2)c1C`, the Potency is 13.1 µM (active). As for `COc1ccccc1N=c1scc(-c2ccc(S(=O)(=O)N3CCCC3)cc2)n1C`, the Potency is 5.85 µM (active). Regarding `CCCCOc1ccc(CN2C(=O)C(=O)c3cc(C)ccc32)cc1OC`, the Potency was 0.261 µM (active). For the compound `COc1ccc(S(=O)(=O)NCCc2sc3nc(-c4ccc(C)cc4)nn3c2C)cc1F`, the Potency was 7.36 µM (active). Regarding `CN[C@@H]1C[C@@]2(C)O[C@@H]([C@@H]1OC)n1c3ccccc3c3c4c(c5c6ccccc6n2c5c31)C(=O)NC4`, the Potency was 0.0163 µM (active). In the case of `CCN(CC)C(=O)c1ccc(NC(=O)CCn2nc(-c3ccc(C)cc3)c3ccccc3c2=O)cc1`, the activity change, negative = inhibition is -9.62%. `CCOc1ccc(/C=C/c2nc(C#N)c(NCc3ccccc3)o2)cc1`: the Potency is 1.04 µM (active). For the compound `O=C(c1ccccc1)c1ccc2nc(N3CCN(c4ccc(F)cc4)CC3)c3nncn3c2c1`, the Potency is 18.5 µM (active). For the compound `COc1ccc(C(=O)Nc2ccc3c(c2)N(C)C(=O)c2ccccc2S3)cc1OC`, the Potency is 10.4 µM (active). As for `CCOc1ccc(CN(CCc2ccc3c(c2)OCO3)Cc2ccc(C)cc2)cc1`, the activity change, negative = inhibition is -0.408%.

Consider `O=C(NCCc1ccc(Cl)cc1)C(=O)NCC(c1cccs1)S(=O)(=O)c1cccs1` (configuration not stated), for which the activity change, negative = inhibition was -3.28%.

In the case of `Cc1oc(-c2ccc(Cl)cc2)nc1CN1CCC(C(=O)NCCCN2CCN(c3cccc(Cl)c3)CC2)CC1`, the Potency was 5.85 µM (active). For the compound `Cc1ccccc1-c1nc(CN2C(=O)CN=C(c3ccccc3)c3ccccc32)c(C)o1`, the activity change, negative = inhibition is -13.1%. On the same count and under the same terms, with `NC(N)=NC(=O)c1nc(Cl)c(N)nc1N` the figure was 57.9%. On to `COc1ccc(N2CCN(C(=O)C3CCCN(S(=O)(=O)c4ccc5c(c4)CCCN5C(C)=O)C3)CC2)cc1` (configuration not stated), for which the Potency is 16.5 µM (active). `Cc1ccc(-n2c(/C=C/c3ccc(Br)s3)nc3ccccc3c2=O)cc1C`: the activity change, negative = inhibition was -10.2%.

With `COc1ccc2nc(NC(=O)c3nc(S(=O)(=O)Cc4cccc(C)c4)ncc3Cl)sc2c1`, the Potency is 2.07 µM (active).
